This note sets out measurements from PubChem BioAssay (NCATS).

Records with an inconclusive call do not appear. Active and inactive are the calls of the source. Unless noted, the call rests on the fitted dose curve; in most records, active means well fitted curve in the direction sought with a large enough effect; inconclusive means small, poorly fitted or top-dose-only effect, or another doubt; inactive means no such curve, though single readings can be large; an effect the other way counts as inactive or inconclusive.

For experiment [1], the target named is Lysosomal acid glucosylceramidase (Homo sapiens) (UniProt P04062). As to the kind of experiment: Glucocerebrosidase-p2 (AID 348; in the data active means potency below about 10 µM; further: potency means the concentration at half of the fitted maximal effect). As to conditions: purified GBA, blue fluorogenic substrate, 40 min. The method, boiled down:
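Normal human glucocerebrosidase (0.2 nM) with blue fluorogenic substrate (80 uM final) in citrate/phosphate pH 5.9 with 10mM sodium taurocholate, 0.01% tween-20; 40 min RT, NaOH/glycine stop; fluorescence Ex 365/Em 440; AC50 from a titration from 0.6 nM upwards.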

Experiment [2] can be described thus: AP1 Signaling Pathway (AID 357; active means well fitted curve in either direction with a large enough effect, not every such curve was filed as active; further: on the % scale 0 is the no-effect control and ±100 the full control effect). The following applies: ME-180 AP-1-bla reporter, EGF-induced, beta-lactamase ratio, 5 h; at 7.69 µM (top of the series) unless noted. The essentials: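 ME-180 cells with beta-lactamase reporter under AP-1 response element, stimulated with EC50 EGF; compounds tested in titration series, 5 h at 37 °C. CCF4 substrate added 2.5 h at room temperature; 460/530 nm emission ratio gave %activity and AC50.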

The target of experiment [3] is Cytochrome P450 1A2 (Homo sapiens) (UniProt P05177). The experiment in a line: p450-cyp1a2 (AID 410; calls by dose curve; further: potency means the concentration at half of the fitted maximal effect;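 on activity change, negative = inhibition: -100% = full effect of reference inhibitor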). The method, boiled down:
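O-Demethylation of luciferin 6' methyl ether by human CYP1A2 is monitored as luciferase luminescence. Substrate sits at Km (100uM); enzyme is 20nM. Values are scaled to 57 uM furafylline as maximal inhibition.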

Experiment [4] is described as follows: NFAT Signaling Pathway (AID 444; active means well fitted curve in either direction with a large enough effect, not every such curve was filed as active;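 further: carbachol stimulus at about its EC50 of 1 µM final; on the % scale 0 is the no-effect control and ±100 the full control effect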). The following applies: Jurkat NFAT-bla M1, carbachol, beta-lactamase ratio, 5 h; at 7.69 µM (top of the series) unless noted. The method, boiled down:
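Jurkat cells carrying an NFAT-driven β-lactamase reporter and co-transfected muscarinic M1 receptor were treated with compound plus carbachol (1 uM final, an EC50 level) for 5 h at 37 °C. CCF4 loading followed for 1 h at RT; 460/530 nm ratio gave %activity.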

The nature of experiment [5]: Stat Signaling Pathway (AID 446; active means well fitted curve in either direction with a large enough effect, not every such curve was filed as active;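 further: ME-180 cervical cancer cells given 40 pM IL-6 alongside compound; SIE-controlled beta-lactamase reporter measured as 460/530 nm FRET emission ratio; on the % scale 0 is the no-effect control and ±100 the full control effect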). The following applies: ME-180 (cervical carcinoma) SIE beta-lactamase reporter, IL-6 stimulated, 5 h; at 7.69 µM (top of the series) unless noted. The essentials: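 Emission at 460 and 530 nm (excitation 405 nm) reports SIE-controlled beta-lactamase in ME-180 cells. Cells received compound with 40 pM IL-6 for 5 hrs at 37 C; data scaled between 300 pM IL-6 and 125 nM JAK-inhibitor controls.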

Experiment [6] concerns the target Glucocorticoid receptor (Homo sapiens) (UniProt P04150). As to the kind of experiment: GR-GFP Redistribution (AID 450;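 active means compounds whose dose series gives a full or clear partial fitted curve of increased nuclear translocation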; further: potency means the concentration at half of the fitted maximal effect). The following applies: U2OS GR-GFP nuclear translocation, laser cytometry, 2 h.
The target is the same in experiment [7]. The experiment in a line: GR-EFC Redistribution (AID 451; calls by dose curve; further: potency means the concentration at half of the fitted maximal effect). As to conditions: CHO-K1 GR-EFC translocation, beta-gal luminescence, 2 h. The method, boiled down:
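CHO-K1 cells stably expressing nuclear-localized β-gal enzyme acceptor and GR fused C-terminally to the enzyme donor fragment; ligand-driven nuclear translocation restores β-gal by complementation. Compounds titrated up to 46 uM final, 2 h at 37 °C; luminescence read.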

Experiment [8] addresses Mitogen-activated protein kinase 10 (Mus musculus) (UniProt Q61831). As to the kind of experiment: JNK3 AlphaScreen Assay (AID 530; active means well fitted curve in either direction with a large enough effect, not every such curve was filed as active;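 further: kinase came from lysate of stimulated human HepG2 cells; signal reports phosphorylation of biotinylated GST-cJun 1-79 at Ser73 with 10 µM ATP; on the % scale 0 is the no-effect control and ±100 the full control effect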). The method, boiled down: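 Phosphorylation of biotinylated GST-cJun(1-79) at Ser73 is measured by AlphaScreen proximity luminescence. Enzyme is JNK3 in HepG2 lysates activated with interleukin-1beta and tumor necrosis factor alpha; ATP is 10 uM final.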

The target of experiment [9] is 3',5'-cyclic-AMP phosphodiesterase 4B (Homo sapiens) (UniProt Q07343). As to the kind of experiment: qHTS Assay for Inhibitors of PDE-IV (AID 607; active means well fitted activation curve with a large enough effect in the main read-out, with a control signal flat, not every such curve was filed as active; further: % of control where 0% means no effect). The method, boiled down: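 The readout is membrane depolarisation from a cAMP-sensing CNG channel, detected with a potential dye at ex 535/em 590. Cells were HEK293-derived (endogenous PDE-IV) at 1000 cells/well, titrated up to 22.9 uM final.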
(Quantitative high-throughput screening tests each substance at several concentrations.)

Experiment [10] can be described thus: qHTS Assay for Lipid Storage Modulators (AID 1519; calls by dose curve). The following applies: Drosophila S3 cells, BODIPY lipid droplet/cell ratio, laser cytometry, cells loaded with oleic acid; for activity change, negative = inhibition: at 57.5 µM (top of the series). The essentials:
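Cells seeded at 5,000 per well were treated with compounds over a concentration series and loaded with oleic acid (400 uM, as added). Lipid droplet fluorescence (488 nm excitation, 500-530 nm channel) was read by laser-scanning cytometry and normalized to 20 uM Triacsin C.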

Experiment [11] has as its target Dual specificity protein kinase CLK4 (Homo sapiens) (UniProt Q9HAZ1). The experiment in a line: qHTS Assay for Inhibitors of CDC-like Kinase 4 (Kinase-Glo Assay) (AID 1770). Further: on the % scale 0 is the no-effect control and ±100 the full control effect; nearly all actives have a fitted effect of over 65% in size. The method, boiled down: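 Readout: Kinase-Glo luminescence from ATP left after a 4.5 h room-temperature reaction of 25 nM Clk4 with 100 uM RS peptide and 1 uM ATP (final). Buffer: 25 mM Tris pH 7.5, 10 mM MgCl2.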

For experiment [12] the target is unchanged. The experiment in a line: qHTS Assay for Inhibitors of CDC-like Kinase 4 (ADP-Glo Assay) (AID 1771). Further: nearly all actives have a fitted effect of over 70% in size. Further: potency means the concentration at half of the fitted maximal effect. The essentials:
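Compounds are pin-transferred onto substrate mix (100 uM RS peptide, 1 uM ATP), then 25 nM Clk4 is added. After 1 hr at room temperature, ADP-Glo reagent runs 45 min, detection reagent 30 min, then luminescence is read.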

Experiment [13] shares this target. The experiment in a line: qHTS Assay for Inhibitors of CDC-like Kinase 4 (ADP-FP Assay) (AID 1795).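 Further: recombinant human CLK4 phosphorylating RS repeat peptide at 1 µM ATP; on the % scale 0 is the no-effect control and ±100 the full control effect; nearly all actives have a fitted effect of over 60% in size.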 The method, boiled down: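 FP readout: Orange Transcreener ADP2 tracer (4 nM) plus ADP antibody, read after 30 min at room temperature. Kinase step: 6.25 nM Clk4, 100 uM RS peptide, 1 uM ATP, pH 7.5, 1 h.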
The target of experiment [14] is Ubiquitin carboxyl-terminal hydrolase 1 (Homo sapiens) (UniProt O94782). The experiment in a line: Inhibitors of USP1/UAF1: Pilot qHTS (AID 504865).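 Further: rhodamine fluorescence freed from ubiquitin-rhodamine substrate followed over time; top concentration of the series differs between compounds; on the % scale 0 is the no-effect control and ±100 the full control effect; nearly all actives have a fitted effect of over 35% in size.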 The essentials: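 1nM USP1/UAF1 + cpd, 15 min RT; start w/ Ub-Rho 150nM final; kinetic FL 480/540 nm, 6 reads q60 s. Buffer 50mM HEPES pH 7.8, 0.5mM EDTA, 1mM TCEP, 0.01% Tween-20, 0.1 mg/ml BSA.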
Experiment [15] can be described thus: Primary qHTS for small molecule stabilizers of the endoplasmic reticulum resident proteome: Secreted ER Calcium Modulated Protein (SERCaMP) assay (AID 1508630). Further: on the % scale 0 is the no-effect control and ±100 the full control effect. The method, boiled down: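 The SH-SY5Y reporter protocol was run at 3 concentrations up to 38.3 uM (primary) or 11 concentrations (follow-up): 16 h compound, 100 nM thapsigargin for 4 h, then extracellular luciferase luminescence.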

For experiment [16], the target named is Cytochrome P450 2C9 (Homo sapiens) (UniProt P11712). The experiment in a line: qHTS Assay for Inhibitors and Substrates of Cytochrome P450 2C9 (AID 883). Further: potency means the concentration at half of the fitted maximal effect; nearly all actives have a fitted effect of over 60% in size. The essentials:
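CYP2C9 deoxyluciferin hydroxylation, 37C, 60 min with NADPH regeneration; 10nM enzyme, 100uM Luciferin-H (KM). Glo detection reagent stopped reaction; luminescence normalized to sulphaphenazole (57uM) full inhibition.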

The target in experiment [17] is Cytochrome P450 3A4 (Homo sapiens) (UniProt P08684). The experiment in a line: qHTS Assay for Activators of Cytochrome P450 3A4 (AID 885). Further: nearly all actives have a fitted effect of over 65% in size. The essentials: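 Activators are scored by enhanced luminescence from CYP3A4 conversion of luciferin-PPXE (25uM, equal to KM) to luciferin, after 60 min at RT with an NADPH-regenerating system.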
In experiment [18] the target is Rap guanine nucleotide exchange factor 3 (Homo sapiens) (UniProt O95398). The experiment in a line: Confirmatory qHTS for agonist of cAMP-regulated guanine nucleotide exchange factor 3 (EPAC1) (AID 1645881).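 Further: EPAC1 catalysed release of BODIPY-GDP from Rap1B seen as fluorescence loss; 100% = effect of cAMP agonist control; nearly all actives have a fitted effect of over 75% in size.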
Experiment [19] has as its target Rap guanine nucleotide exchange factor 4 (Homo sapiens) (UniProt Q8WZA2). As to the kind of experiment: Confirmatory qHTS for antagonist of cAMP-regulated guanine nucleotide exchange factor 4 (EPAC2) (AID 1645885). Further: nearly all actives have a fitted effect of over 25% in size. Further: potency means the concentration at half of the fitted maximal effect.
Experiment [20] concerns the target Cytochrome P450 3A4 (Homo sapiens) (UniProt P08684). The experiment in a line: qHTS Assay for Inhibitors and Substrates of Cytochrome P450 3A4 (AID 884). Further: potency means the concentration at half of the fitted maximal effect; nearly all actives have a fitted effect of over 50% in size. The method, boiled down: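 Luminescent readout of luciferin produced by CYP3A4 (20 nM) dealkylation of Luciferin-PPXE, 25 uM (its KM). NADPH-driven reaction ran 60 min at RT after 10 min compound preincubation; data scaled to 57 uM ketoconazole as 100% inhibition.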

Experiment [21] addresses Cytochrome P450 2C19 (Homo sapiens) (UniProt P33261). As to the kind of experiment: qHTS Assay for Inhibitors and Substrates of Cytochrome P450 2C19 (AID 899). Further: potency means the concentration at half of the fitted maximal effect; nearly all actives have a fitted effect of over 60% in size. The method, boiled down: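 In 50mM KPO4, the reaction held 5nM enzyme and KM-level (10uM) Luciferin-H EGE; it ran 60 min at 37C after NADPH regeneration and a 10 min compound preincubation. Luminescence values were scaled to 57uM ketoconazole as complete inhibition.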

For experiment [22], the target named is Rap guanine nucleotide exchange factor 3 (Homo sapiens) (UniProt O95398). The experiment in a line: Confirmatory qHTS for antagonist of cAMP-regulated guanine nucleotide exchange factor 3 (EPAC1) (AID 1645880).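 Further: plate controls were DMSO only for no effect and full effect of the ATA control for full effect; nearly all actives have a fitted effect of over 55% in size.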 The method, boiled down: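 Released BODIPY-GDP fluoresces less than Rap1-bound BODIPY-GDP; the signal is followed at 480/540 nm at 5-min intervals over 30 min, after 5 min at room temperature. Reactions contain 100 nM EPAC1, 250 nM RAP1B-BODIPY-GDP and 50 uM GDP; results are normalized to ATA and DMSO.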

[23] abbreviates: measured here: cell count channel max response.
Setting [24] is: measured here: lipid channel max response.

Dual specificity protein kinase CLK4 (Homo sapiens), sequence (Q9HAZ1 whole entry, looked up): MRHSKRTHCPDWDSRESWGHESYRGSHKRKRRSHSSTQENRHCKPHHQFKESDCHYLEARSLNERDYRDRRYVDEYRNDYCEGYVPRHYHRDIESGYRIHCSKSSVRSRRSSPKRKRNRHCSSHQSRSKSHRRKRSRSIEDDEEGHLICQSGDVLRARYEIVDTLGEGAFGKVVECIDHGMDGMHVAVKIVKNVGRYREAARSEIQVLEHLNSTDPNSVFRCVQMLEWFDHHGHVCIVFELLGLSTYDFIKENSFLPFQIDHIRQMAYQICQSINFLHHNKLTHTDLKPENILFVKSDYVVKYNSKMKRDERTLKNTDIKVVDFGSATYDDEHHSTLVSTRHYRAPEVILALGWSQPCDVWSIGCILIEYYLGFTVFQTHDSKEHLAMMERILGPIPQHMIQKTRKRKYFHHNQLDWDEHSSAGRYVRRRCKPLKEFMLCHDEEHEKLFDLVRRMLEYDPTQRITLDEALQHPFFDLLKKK
Glucocorticoid receptor (Homo sapiens), sequence (P04150 whole entry, looked up): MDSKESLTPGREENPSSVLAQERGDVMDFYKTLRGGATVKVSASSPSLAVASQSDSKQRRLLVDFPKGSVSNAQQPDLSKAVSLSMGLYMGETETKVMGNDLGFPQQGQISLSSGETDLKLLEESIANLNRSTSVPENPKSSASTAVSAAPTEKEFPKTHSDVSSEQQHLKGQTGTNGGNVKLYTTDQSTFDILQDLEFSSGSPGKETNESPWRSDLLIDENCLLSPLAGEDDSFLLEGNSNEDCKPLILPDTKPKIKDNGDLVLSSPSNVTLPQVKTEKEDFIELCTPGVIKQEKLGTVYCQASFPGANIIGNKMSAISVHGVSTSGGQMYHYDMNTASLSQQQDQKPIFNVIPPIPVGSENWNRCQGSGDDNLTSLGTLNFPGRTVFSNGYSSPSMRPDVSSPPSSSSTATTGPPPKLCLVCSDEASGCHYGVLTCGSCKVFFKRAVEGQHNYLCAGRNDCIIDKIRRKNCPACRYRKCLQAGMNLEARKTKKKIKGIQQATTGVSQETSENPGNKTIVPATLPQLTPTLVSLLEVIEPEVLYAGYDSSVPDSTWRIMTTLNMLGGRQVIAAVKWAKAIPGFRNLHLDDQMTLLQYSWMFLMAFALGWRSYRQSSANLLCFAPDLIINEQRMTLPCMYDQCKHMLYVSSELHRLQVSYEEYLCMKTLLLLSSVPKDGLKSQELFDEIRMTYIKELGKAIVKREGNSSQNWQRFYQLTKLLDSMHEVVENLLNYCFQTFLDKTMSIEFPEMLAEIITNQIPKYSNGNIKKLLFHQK
Cytochrome P450 1A2 (Homo sapiens), sequence (P05177 whole entry, looked up): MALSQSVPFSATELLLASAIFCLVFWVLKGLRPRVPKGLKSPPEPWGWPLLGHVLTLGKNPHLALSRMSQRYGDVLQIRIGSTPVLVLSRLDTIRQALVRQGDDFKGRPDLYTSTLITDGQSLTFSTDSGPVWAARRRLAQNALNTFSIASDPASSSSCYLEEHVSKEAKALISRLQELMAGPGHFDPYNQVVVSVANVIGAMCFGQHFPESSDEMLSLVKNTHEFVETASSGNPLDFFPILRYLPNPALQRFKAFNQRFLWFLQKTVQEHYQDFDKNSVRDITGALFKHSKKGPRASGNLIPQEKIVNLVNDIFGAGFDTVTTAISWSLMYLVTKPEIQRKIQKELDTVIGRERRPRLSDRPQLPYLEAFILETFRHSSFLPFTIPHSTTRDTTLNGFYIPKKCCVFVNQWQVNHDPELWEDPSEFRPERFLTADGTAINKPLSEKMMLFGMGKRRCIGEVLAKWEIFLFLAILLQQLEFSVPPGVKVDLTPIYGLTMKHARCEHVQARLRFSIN
Cytochrome P450 3A4 (Homo sapiens), sequence (P08684 whole entry, looked up): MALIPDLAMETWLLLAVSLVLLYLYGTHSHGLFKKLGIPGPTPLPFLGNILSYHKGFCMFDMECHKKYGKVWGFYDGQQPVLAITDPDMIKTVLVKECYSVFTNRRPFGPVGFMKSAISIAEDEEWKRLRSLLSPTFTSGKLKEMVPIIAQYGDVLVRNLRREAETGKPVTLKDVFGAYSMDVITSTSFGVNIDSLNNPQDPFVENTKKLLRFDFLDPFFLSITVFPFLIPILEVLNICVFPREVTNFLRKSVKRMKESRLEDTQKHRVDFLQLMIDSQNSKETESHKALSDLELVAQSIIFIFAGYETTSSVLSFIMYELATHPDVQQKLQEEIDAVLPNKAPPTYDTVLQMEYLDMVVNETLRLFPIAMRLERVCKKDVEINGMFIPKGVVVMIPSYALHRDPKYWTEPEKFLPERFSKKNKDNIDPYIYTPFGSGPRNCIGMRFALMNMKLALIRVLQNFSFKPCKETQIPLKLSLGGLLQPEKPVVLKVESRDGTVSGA
Lysosomal acid glucosylceramidase (Homo sapiens), sequence (P04062 whole entry, looked up): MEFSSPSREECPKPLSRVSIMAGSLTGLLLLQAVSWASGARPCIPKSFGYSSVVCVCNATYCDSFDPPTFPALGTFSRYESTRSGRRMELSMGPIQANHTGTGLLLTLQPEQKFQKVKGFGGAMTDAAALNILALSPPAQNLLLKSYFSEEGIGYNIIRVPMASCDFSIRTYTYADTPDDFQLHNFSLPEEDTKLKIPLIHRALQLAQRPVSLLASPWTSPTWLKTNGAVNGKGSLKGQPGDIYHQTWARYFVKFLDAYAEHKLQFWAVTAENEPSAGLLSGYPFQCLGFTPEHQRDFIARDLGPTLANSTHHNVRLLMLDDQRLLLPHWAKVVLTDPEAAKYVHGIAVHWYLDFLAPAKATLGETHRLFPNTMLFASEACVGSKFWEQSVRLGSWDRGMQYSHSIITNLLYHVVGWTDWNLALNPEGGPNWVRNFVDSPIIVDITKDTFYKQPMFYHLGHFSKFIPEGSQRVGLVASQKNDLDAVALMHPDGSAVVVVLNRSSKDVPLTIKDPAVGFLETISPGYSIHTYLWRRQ
Ubiquitin carboxyl-terminal hydrolase 1 (Homo sapiens), sequence (O94782 whole entry, looked up): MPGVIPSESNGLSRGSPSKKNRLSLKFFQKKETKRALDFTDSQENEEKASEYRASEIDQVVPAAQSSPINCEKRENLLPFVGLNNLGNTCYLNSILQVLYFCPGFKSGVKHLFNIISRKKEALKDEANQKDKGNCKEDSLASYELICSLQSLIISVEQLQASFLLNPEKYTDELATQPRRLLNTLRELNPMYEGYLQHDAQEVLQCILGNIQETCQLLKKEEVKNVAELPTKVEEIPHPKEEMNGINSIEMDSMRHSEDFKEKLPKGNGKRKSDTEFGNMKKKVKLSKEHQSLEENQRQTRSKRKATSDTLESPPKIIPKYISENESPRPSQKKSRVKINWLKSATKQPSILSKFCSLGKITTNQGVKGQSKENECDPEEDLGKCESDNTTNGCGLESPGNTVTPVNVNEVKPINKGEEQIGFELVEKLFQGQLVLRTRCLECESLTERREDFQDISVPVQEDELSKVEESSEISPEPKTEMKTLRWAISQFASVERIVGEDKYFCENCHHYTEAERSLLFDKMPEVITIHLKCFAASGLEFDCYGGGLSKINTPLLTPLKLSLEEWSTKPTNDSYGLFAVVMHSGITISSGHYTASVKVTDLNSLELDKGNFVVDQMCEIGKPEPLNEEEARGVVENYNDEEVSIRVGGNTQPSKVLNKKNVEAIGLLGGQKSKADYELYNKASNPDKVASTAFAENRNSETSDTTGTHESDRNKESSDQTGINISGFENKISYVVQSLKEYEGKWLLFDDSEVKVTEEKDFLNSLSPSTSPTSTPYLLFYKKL
3',5'-cyclic-AMP phosphodiesterase 4B (Homo sapiens), sequence (Q07343 whole entry, looked up): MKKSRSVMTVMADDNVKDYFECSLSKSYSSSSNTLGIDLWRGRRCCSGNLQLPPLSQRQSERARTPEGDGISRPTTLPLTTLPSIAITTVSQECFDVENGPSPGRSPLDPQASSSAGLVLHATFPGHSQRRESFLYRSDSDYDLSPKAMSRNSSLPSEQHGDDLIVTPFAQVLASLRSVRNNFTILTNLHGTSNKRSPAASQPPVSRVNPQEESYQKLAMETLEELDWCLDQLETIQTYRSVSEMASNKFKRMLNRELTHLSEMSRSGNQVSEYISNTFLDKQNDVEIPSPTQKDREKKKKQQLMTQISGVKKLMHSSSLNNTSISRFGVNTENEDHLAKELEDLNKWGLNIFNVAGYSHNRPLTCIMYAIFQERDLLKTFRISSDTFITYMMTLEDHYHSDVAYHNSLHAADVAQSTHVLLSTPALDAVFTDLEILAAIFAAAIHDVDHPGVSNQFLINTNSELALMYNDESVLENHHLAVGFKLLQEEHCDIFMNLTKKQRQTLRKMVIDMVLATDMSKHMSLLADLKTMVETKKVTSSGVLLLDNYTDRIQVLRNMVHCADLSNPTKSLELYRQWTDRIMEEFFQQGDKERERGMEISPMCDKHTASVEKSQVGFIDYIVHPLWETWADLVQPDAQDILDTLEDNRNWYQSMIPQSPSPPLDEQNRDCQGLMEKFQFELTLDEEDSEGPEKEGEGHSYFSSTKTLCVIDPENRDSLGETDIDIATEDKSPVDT
Cytochrome P450 2C19 (Homo sapiens), sequence (P33261 whole entry, looked up): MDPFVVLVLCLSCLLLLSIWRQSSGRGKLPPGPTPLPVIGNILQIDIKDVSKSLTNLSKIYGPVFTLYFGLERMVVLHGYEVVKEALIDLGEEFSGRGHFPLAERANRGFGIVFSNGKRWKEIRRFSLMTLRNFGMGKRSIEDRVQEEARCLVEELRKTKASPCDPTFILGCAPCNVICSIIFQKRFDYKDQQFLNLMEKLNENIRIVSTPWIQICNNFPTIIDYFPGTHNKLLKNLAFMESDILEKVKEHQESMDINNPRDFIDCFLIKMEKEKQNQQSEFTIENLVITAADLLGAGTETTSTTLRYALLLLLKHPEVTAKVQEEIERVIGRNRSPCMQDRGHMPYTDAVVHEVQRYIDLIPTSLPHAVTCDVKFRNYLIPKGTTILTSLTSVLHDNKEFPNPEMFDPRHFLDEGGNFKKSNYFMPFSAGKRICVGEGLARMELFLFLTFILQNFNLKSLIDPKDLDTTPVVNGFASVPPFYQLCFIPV

For `CC(=O)NCCNc1cc(-c2ccccc2CN(C)C)ncn1`, the Potency in experiment [1] was > 11.4 µM (inactive); in [6], > 46 µM (inactive); in [7], > 46 µM (inactive). Further, the activity change, negative = inhibition in experiment [2] is 3.33% (inactive); in experiment [4] it was -5.44% (inactive); in [10], -0.819% (inactive). Moreover, the Potency result in experiment [3], in experiment [9], in experiment [11], in [12], in [13] and in experiment [14] was “inactive” throughout. The Potency result in [15] is “inactive”. In addition, the activity, negative = inhibition in experiment [5] was 2.18% (inactive). In addition, the compound was called inactive in experiment [8]. Besides, the max response in experiment [10] (setting [23]) is 11.1%; in experiment [10] (setting [24]), 8.32%.
As for `O=c1c(-c2cc(F)cc(F)c2)nc2cnc(N3CCNCC3)nc2n1Cc1cccs1`, the Potency in experiment [1] is > 11.4 µM (inactive); in experiment [6], > 9.22 µM (inactive); in experiment [7], > 46 µM (inactive); in experiment [16] it was 3.98 µM (active); in experiment [19], 55.5 µM (active). The activity change, negative = inhibition in experiment [2] was 98% [activator] (active); in experiment [10], -29.8% (inactive). Further, the compound was called inactive in experiment [8] and in experiment [18]. For the same compound, the Potency entry in experiment [17] and in experiment [15] was “inactive” in each case. The max response in experiment [10] (setting [23]) was -11.3%; in [10] (setting [24]), -33.5%.
On to `COc1ccccc1-c1cc(NCc2cccc(C)c2)ncn1`, for which the Potency was > 11.4 µM (inactive) in experiment [1]; 1.58 µM (active) in [3]; > 46 µM (inactive) in experiment [6]; > 46 µM (inactive) in experiment [7]; 6.31 µM (active) in experiment [20]; 3.98 µM (active) in [21]. Also, in [12], the Potency was 35.5 µM (active). The results for the activity change, negative = inhibition in experiment [2], in experiment [4] and in experiment [10] were -9.64% (inactive), 1.95% (inactive) and -23.2% (inactive), respectively. Also, in experiment [5], the activity, negative = inhibition is -2.82% (inactive). Further, the compound was classed as inactive in experiment [8]. Further, the Potency result in experiment [17], in [15], in [22] and in [19] was “inactive” in each case. In addition, the results for the max response in [10] (setting [23]) and in experiment [10] (setting [24]) were 4.86% and -16.7%, respectively.
As for `COCCn1c(=O)c(-c2ccc(F)cc2)nc2cnc(N3CCOCC3)nc21`, the Potency in experiment [1] was > 11.4 µM (inactive); in experiment [3] it was 5.01 µM (active); in [6] it was > 9.22 µM (inactive); in experiment [7], > 46 µM (inactive). The activity change, negative = inhibition in experiment [2] was -9.35% (inactive); in experiment [4], 16.8% (inactive); in experiment [10] it was 1.75% (inactive). Moreover, the activity, negative = inhibition in [5] was -13.8% (inactive). Further, the result in experiment [8] was inactive. Further, the Potency entry in [9], in experiment [11], in experiment [12], in experiment [13], in experiment [14] and in experiment [15] was “inactive” in each case. For the same compound, the max response in experiment [10] (setting [23]) was 15.7%; in experiment [10] (setting [24]), 16.8%.
